From PubChem BioAssay AID651735 (Southern Research Specialized Biocontainment Screening …, 2012)
Calls of active or inactive are those of the source. No rule for the calls is given here.

Test: Vero 76 cell cytotoxicity, cytotoxicity control for VEEV inhibitor project, set 8 (AID 651735)
Conditions: Vero 76 cells viability; series mostly up to 50 µM; viability: at the top concentration

Compound | viability
CCN1CCN(C2c3ncccc3C(=O)N2c2ccccc2)CC1 (stereo not drawn) | 95.4% (inactive)
CCN1CCN(Cc2nc3ccc(-c4ccccn4)cc3c(=O)n2-c2ccccc2)CC1 | 89.5% (inactive)
CCN1CCN(Cc2nc3ccc([N+](=O)[O-])cc3c(=O)n2-c2ccccc2F)CC1 | 87.5% (inactive)
O=c1c2cc([N+](=O)[O-])ccc2nc(CN2CCCNCC2)n1-c1ccccc1 | 90.8% (inactive)
CN1CCN(C)C(=Nc2ccc([N+](=O)[O-])cc2C(=O)Nc2ccccc2)C1 | 88.6% (inactive)
COc1ccc(NC(=O)c2cc([N+](=O)[O-])ccc2N=C2CN(C)CCN2C)cc1 | 101% (inactive)
CN1CCN(C)C(=Nc2ccc(C#N)cc2C(=O)Nc2ccccc2)C1 | 91.2% (inactive)
O=c1c2cc([N+](=O)[O-])ccc2nc(CN2CCCNC2)n1-c1ccccc1 | 91.1% (inactive)
COc1ccc(Nc2nc(=O)c3cccnc3s2)cc1 | 94.6% (inactive)
O=c1c2cc(F)c(F)cc2nc(CN2CCNCC2)n1-c1ccccc1 | 99.6% (inactive)
COc1ccc(CNc2nc(=O)c3cccnc3s2)cc1 | 96.2% (inactive)
CN1CCN(C)C(=Nc2ccc([N+](=O)[O-])cc2C(=O)Nc2ccccc2F)C1 | 94.6% (inactive)
CN(c1ccc(OCc2ccccc2)cc1)c1nc(=O)c2cccnc2s1 | 83.4% (inactive)
